Results as given in PubChem BioAssay (Tox21).
Values joined by “and” are separate entries in the source; they are usually repeats but may differ in a detail not shown here. Equal values may be shown once. Inconclusive results are not listed. Active and inactive are the calls of the source. Calls come from the whole dose curve; as a rule, active = well fitted curve in the direction sought with a large enough effect in the repeat runs; inconclusive = weak or mixed curves; inactive = no such curve, though single readings can be large; an effect the other way counts as inactive or inconclusive.

Columns and labels:
[1] = Human pregnane X receptor (PXR) small molecule agonists, qHTS cell viability counter screen (AID 1346977); note: nearly all actives have a fitted effect of over 50% in size; note: potency is the fitted concentration of half-maximal effect
How it was run: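 PXR-Luc HepG2, 2,000 cells/well, 5% charcoal-stripped FBS; 5hr settle; cpd 24hr, 37C/5% CO2; CellTiter-Fluor at 23hr, read 1hr later (fluorescence).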

[2] = Caspase-3/7 induction in HepG2 cells by small molecules, qHTS assay (AID 1346978); note: nearly all actives have a fitted effect of over 15% in size
How it was run: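 Wild-type HepG2 cells, 2,000/well, settled 5 hr at 37 C and 5% CO2, then compound-treated for 17 hr; caspase-3/7 activity read by luminescent Caspase-Glo 3/7 after 30 min at room temperature.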

[3] = Caspase-3/7 induction in CHO-K1 cells by small molecules, qHTS cell viability counter screen (AID 1346979); note: nearly all actives have a fitted effect of over 35% in size; note: potency is the fitted concentration of half-maximal effect
How it was run: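 Cells (CHO-K1, wild type) are plated at 1,500 per well and incubated 5hr. Test compounds in DMSO are then pinned in, followed by 16hr at 37C and 5% CO2. Viability is read by CellTiter-Fluor fluorescence after 1hr.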

[4] = target: Nuclear receptor subfamily 1 group I member 2 (Homo sapiens) (UniProt O75469); experiment: Human pregnane X receptor (PXR) small molecule agonists, qHTS assay (AID 1346982); note: nearly all actives have a fitted effect of over 35% in size; note: potency is the fitted concentration of half-maximal effect
Chain of Nuclear receptor subfamily 1 group I member 2 (Homo sapiens) (O75469 whole entry, looked up): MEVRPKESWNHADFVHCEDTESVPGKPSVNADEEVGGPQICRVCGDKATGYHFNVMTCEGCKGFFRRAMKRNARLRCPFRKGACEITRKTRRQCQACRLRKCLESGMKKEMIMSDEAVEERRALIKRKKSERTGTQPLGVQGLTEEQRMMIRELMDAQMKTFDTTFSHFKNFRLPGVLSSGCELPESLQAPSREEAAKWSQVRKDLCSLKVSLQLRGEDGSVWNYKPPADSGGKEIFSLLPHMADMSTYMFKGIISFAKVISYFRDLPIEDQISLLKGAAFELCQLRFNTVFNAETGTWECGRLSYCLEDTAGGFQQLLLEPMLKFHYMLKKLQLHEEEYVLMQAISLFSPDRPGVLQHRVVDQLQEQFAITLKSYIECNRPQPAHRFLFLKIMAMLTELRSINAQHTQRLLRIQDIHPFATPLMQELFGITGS
How it was run: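 Compound-induced hPXR transactivation of a CYP3A4 luciferase reporter was scored in HepG2 PXR-Luc cells over 24 hr at 37 C, 5% CO2, by luminescence.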

[5] = target: Cytochrome P450 2D6 (Homo sapiens) (UniProt P10635); experiment: Cytochrome P450 Family 2 Subfamily D Member 6 (CYP2D6) small molecule antagonists: luciferase reporter qHTS assay (AID 1671196); note: nearly all actives have a fitted effect of over 50% in size; note: potency is the fitted concentration of half-maximal effect
Chain of Cytochrome P450 2D6 (Homo sapiens) (P10635 whole entry, looked up): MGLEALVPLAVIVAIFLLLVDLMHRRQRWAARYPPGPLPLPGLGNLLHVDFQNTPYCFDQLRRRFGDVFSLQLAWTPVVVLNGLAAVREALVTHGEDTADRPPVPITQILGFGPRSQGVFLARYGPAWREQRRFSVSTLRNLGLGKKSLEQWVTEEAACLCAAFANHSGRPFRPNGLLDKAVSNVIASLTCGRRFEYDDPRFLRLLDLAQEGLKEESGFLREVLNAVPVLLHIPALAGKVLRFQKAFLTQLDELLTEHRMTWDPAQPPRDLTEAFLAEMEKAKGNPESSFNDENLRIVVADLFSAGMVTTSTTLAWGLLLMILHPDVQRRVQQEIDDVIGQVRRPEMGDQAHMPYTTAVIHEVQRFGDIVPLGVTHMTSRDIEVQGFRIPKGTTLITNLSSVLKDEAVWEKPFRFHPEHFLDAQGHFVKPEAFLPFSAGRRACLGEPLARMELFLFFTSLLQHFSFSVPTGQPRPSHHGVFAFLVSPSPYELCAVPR
How it was run: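 Each well received CYP2D6 with its proluciferin substrate and chemical, sat 10 min, then got NADPH regeneration solution for 1 h at room temperature. Luminescence in RLU served as the activity measure.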

[6] = target: Cytochrome P450 2C19 (Homo sapiens) (UniProt P33261); experiment: Cytochrome P450 Family 2 Subfamily C Member 19 (CYP2C19) small molecule antagonists: luciferase reporter qHTS assay (AID 1671197); note: nearly all actives have a fitted effect of over 65% in size; note: potency is the fitted concentration of half-maximal effect
Chain of Cytochrome P450 2C19 (Homo sapiens) (P33261 whole entry, looked up): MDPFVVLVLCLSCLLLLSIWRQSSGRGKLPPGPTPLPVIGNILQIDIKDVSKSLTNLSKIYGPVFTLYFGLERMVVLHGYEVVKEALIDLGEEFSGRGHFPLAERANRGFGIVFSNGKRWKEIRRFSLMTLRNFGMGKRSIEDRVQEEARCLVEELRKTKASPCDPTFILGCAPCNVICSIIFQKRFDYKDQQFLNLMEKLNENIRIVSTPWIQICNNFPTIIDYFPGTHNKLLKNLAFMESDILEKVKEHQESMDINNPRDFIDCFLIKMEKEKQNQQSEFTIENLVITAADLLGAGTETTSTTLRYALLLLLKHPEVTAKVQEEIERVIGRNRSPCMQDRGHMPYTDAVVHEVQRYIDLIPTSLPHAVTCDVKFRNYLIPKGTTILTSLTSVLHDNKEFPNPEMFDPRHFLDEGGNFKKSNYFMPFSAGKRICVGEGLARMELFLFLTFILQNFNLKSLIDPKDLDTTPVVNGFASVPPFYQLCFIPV
How it was run: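 CYP2C19 P450-Glo, 1536-well qHTS. Cpd + enzyme/proluciferin substrate 10 min RT; + NADPH regen, 37C 1 h; stop with luciferin detection reagent, 20 min RT, luminescence (RLU). Pos ctrl ketoconazole.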

[7] = target: Cytochrome P450 2C9 (Homo sapiens) (UniProt P11712); experiment: Cytochrome P450 Family 2 Subfamily C Member 9 (CYP2C9) small molecule antagonists: luciferase reporter qHTS assay (AID 1671198); note: nearly all actives have a fitted effect of over 50% in size; note: potency is the fitted concentration of half-maximal effect
Chain of Cytochrome P450 2C9 (Homo sapiens) (P11712 whole entry, looked up): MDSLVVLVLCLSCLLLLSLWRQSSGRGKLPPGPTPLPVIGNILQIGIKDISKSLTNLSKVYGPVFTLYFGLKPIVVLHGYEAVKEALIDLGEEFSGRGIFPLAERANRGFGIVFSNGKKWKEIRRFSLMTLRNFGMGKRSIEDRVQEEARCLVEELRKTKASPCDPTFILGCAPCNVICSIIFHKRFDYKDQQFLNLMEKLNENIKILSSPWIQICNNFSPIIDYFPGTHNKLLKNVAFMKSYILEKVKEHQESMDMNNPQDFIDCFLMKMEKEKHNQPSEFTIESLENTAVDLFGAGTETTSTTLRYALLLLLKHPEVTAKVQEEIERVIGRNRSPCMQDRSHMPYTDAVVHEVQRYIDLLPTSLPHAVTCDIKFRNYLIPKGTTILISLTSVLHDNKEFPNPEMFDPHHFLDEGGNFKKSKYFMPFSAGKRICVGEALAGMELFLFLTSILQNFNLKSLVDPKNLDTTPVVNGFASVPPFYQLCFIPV
How it was run: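 P450-Glo proluciferin substrate with CYP2C9 enzyme; 10 min RT preincubation, then NADPH regeneration 1 h at 37C; luciferin detection reagent 20 min RT, luminescence in relative luminescence units.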

[8] = target: Cytochrome P450 1A2 (Homo sapiens) (UniProt P05177); experiment: Cytochrome P450 Family 1 Subfamily A Member 2 (CYP1A2) small molecule antagonists: luciferase reporter qHTS assay (AID 1671199); note: nearly all actives have a fitted effect of over 50% in size; note: potency is the fitted concentration of half-maximal effect
Chain of Cytochrome P450 1A2 (Homo sapiens) (P05177 whole entry, looked up): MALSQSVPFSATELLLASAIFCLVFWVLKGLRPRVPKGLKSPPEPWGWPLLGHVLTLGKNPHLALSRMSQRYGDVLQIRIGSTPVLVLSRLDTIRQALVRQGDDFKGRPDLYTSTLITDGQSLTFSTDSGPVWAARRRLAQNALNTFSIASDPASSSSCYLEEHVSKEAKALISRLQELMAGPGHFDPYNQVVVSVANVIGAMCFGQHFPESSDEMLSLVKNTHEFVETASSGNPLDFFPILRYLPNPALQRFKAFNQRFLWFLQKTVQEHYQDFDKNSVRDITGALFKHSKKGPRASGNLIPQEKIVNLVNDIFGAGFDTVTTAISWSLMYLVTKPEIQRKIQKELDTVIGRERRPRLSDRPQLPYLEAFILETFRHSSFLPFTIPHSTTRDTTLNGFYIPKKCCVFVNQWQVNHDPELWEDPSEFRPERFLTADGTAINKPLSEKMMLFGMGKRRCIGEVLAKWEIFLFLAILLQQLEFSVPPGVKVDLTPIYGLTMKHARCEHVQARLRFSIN
How it was run: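 Enzymatic CYP1A2 assay, human, luminescent: 10 min compound–enzyme–substrate preincubation, 1 h NADPH-dependent turnover, 20 min detection step, room temperature throughout. Reduced light indicates lower CYP1A2 activity.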

[9] = target: Voltage-gated inwardly rectifying potassium channel KCNH2 (Homo sapiens) (UniProt Q12809); experiment: Human Ether-a-go-go-Related Gene (hERG) channel small molecule antagonists: fluorescence cell-based qHTS assay (AID 1671200)
Chain of Voltage-gated inwardly rectifying potassium channel KCNH2 (Homo sapiens) (Q12809 whole entry, looked up): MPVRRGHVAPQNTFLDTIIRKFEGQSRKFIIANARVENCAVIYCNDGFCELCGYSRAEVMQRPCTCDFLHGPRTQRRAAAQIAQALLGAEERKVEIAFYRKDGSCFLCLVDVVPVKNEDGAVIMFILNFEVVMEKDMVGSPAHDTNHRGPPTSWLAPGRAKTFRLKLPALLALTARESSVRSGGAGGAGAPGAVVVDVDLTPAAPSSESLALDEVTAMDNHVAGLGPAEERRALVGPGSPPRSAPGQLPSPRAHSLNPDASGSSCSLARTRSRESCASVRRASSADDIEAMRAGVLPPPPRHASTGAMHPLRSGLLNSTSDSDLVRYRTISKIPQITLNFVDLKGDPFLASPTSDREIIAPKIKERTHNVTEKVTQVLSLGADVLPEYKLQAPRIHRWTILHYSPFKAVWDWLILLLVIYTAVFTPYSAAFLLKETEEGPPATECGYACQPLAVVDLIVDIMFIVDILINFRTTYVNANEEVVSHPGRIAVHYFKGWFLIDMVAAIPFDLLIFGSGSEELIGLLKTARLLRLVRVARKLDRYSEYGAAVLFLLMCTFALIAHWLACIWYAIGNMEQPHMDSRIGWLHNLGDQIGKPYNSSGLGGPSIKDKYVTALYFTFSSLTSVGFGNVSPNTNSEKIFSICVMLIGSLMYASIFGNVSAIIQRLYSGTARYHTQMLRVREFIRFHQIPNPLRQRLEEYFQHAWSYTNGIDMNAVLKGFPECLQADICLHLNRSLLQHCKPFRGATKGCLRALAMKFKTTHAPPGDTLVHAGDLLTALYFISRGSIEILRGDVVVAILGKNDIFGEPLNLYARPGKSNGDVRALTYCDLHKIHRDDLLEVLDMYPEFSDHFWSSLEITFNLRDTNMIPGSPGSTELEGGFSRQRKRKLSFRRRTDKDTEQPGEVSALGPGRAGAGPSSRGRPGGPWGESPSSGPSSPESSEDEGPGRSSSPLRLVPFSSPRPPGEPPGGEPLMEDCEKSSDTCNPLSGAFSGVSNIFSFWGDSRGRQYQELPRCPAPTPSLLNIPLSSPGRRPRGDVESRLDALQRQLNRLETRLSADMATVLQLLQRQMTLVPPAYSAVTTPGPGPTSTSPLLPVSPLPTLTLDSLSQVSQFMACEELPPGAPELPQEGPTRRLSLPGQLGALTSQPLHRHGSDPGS
How it was run: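 Channel function was assessed by thallium flux. Cells seeded the previous day and kept at 37 C took up FluxOR II dye over 1 h in the dark at room temperature, then sat another 10 min before stimulation.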

[10] = target: Cytochrome P450 3A4 (Homo sapiens) (UniProt P08684); experiment: Cytochrome P450 Family 3 Subfamily A Member 4 (CYP3A4) small molecule antagonists: luciferase reporter qHTS assay (AID 1671201)
Chain of Cytochrome P450 3A4 (Homo sapiens) (P08684 whole entry, looked up): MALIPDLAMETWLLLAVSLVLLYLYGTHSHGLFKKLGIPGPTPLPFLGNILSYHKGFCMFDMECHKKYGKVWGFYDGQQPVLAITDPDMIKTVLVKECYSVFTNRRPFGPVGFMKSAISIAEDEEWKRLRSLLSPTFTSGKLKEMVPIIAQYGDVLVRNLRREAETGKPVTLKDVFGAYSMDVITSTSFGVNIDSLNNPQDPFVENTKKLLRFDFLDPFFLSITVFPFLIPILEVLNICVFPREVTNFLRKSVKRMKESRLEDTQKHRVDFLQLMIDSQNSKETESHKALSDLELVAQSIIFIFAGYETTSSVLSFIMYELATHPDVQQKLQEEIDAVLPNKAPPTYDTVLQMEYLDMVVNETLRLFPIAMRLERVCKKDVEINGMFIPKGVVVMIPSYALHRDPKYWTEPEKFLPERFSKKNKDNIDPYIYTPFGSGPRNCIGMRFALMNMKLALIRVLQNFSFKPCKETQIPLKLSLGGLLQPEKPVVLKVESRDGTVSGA
How it was run: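 Compounds in DMSO were pin-transferred onto CYP3A4 enzyme-substrate mix and held 10 min at room temperature. NADPH regenerating solution started the reaction for 1 h; luciferin detection reagent stopped it, and luminescence was read after 20 min.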

[11] = Caspase-3/7 induction in CHO-K1 cells by small molecules, qHTS assay (AID 1346980); note: nearly all actives have a fitted effect of over 15% in size
How it was run: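 Wild-type CHO-K1 cells exposed to compounds for 17hr at 37 C, 5% CO2. Caspase-3/7 activity then measured by Caspase-Glo 3/7 luminescence after 30min at room temperature.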

[12] = Caspase-3/7 induction in HepG2 cells by small molecules, qHTS cell viability counter screen (AID 1346981); note: nearly all actives have a fitted effect of over 30% in size; note: potency is the fitted concentration of half-maximal effect
How it was run: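 Viability determined by CellTiter-Fluor fluorescence in HepG2 wells also used for the luminescent Caspase-Glo 3/7 read. Compounds were present for 16 hr at 37 C, 5% CO2 before reagent addition.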

[13] = target: Nuclear receptor subfamily 1 group I member 2 (Homo sapiens) (UniProt O75469); experiment: CYP3A4 induction through human pregnane X receptor (PXR) by small molecules, qHTS assay (AID 1346984); note: nearly all actives have a fitted effect of over 40% in size
How it was run: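 Readings come from a luciferase reporter: DPX-2 cells, which are HepG2 cotransfected with PXR and a CYP3A4-promoter construct, were exposed to test compounds for 24 h at 37C before One-Glo detection.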

[14] = target: Nuclear receptor subfamily 1 group I member 2 (Homo sapiens) (UniProt O75469); experiment: Human pregnane X receptor (PXR) activation by small molecules, qHTS assay (AID 1346985); note: potency is the fitted concentration of half-maximal effect; nearly all actives have a fitted effect of over 40% in size
How it was run: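 DPX-2 cells (HepG2 co-transfected with a PXR response element and a CYP3A4-promoter luciferase construct) were seeded at 2,000 per well, rested 5 hr at 37C, then exposed to DMSO-dissolved compounds for 24 hr. Activation was read as luciferase luminescence.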

Measured: Potency

CCOC(=O)c1ccccc1OC
active: [6] 79.6 µM | [8] 35.6 µM
not listed: [11] | [12] | [13] | [14]
inactive: all other assays above

C[C@@H]1C[C@H]2[C@@H]3CCC4=CC(=O)C=C[C@]4(C)[C@@]3(F)[C@@H](O)C[C@]2(C)[C@@]1(O)C(=O)CO
inactive: [1] | [2] | [3] | [11] | [12] | [9]

COC(=O)CC(=O)C(C)(C)C
not listed: [7] | [8] | [13] | [14]
inactive: all other assays above

CC(C)CCCCCCOC(=O)CCCCC(=O)OCCCCCCC(C)C
active: [8] 35.6 µM
not listed: [7] | [9] | [11] | [13] | [14]
inactive: all other assays above

CC(=N\O)/C(C)=N/O
active: [8] 35.6 µM
not listed: [5] | [6] | [11] | [13] | [14]
inactive: all other assays above

O=C(O)c1cccc(O)c1
active: [6] 40.2 µM
not listed: [7] | [8] | [13] | [14]
inactive: all other assays above

Cc1ccccc1N1C(=O)c2cc(S(N)(=O)=O)c(Cl)cc2NC1C (configuration not stated)
active: [4] 5.31 µM
not listed: [7] | [10] | [13] | [14]
inactive: all other assays above

CC(CCO)CCc1ccccc1 (configuration not stated)
active: [6] 7.96 µM | [7] 35.6 µM | [8] 22.4 µM
not listed: [11] | [13] | [14]
inactive: all other assays above

CN(C)C(=O)Nc1ccc(Oc2ccc(Cl)cc2)cc1
inactive: [1] | [2] | [11] | [9]
active: [3] 54.5 µM | [4] 10.9 µM | [6] 17.8 µM | [7] 35.6 µM | [8] 12.6 µM

CC(COc1ccc(C(C)(C)C)cc1)OS(=O)OCCCl (configuration not stated)
active: [1] 12.3 µM | [3] 10.9 µM | [12] 15.4 µM | [4] 9.74 µM
not listed: [6] | [13] | [14]
inactive: all other assays above

Cc1oncc1C(=O)Nc1ccc(C(F)(F)F)cc1
active: [4] 12.2 µM and 1.5 µM | [14] 0.708 µM | [5] 31.7 µM | [6] 8.94 µM and 8.71 µM | [7] 25.2 µM and 15.5 µM | [8] 1.59 µM and 911 nM
not listed: [10] | [11]
inactive: all other assays above
